Changes are numbered by the printed parent chain; changes in the protein carry UniProt numbers. Whole data set: some 16,000 sequences, median “ka relative to ugcaugu” near 0.096, cut for the highest 2% near 0.35. For the sample, the highest values were picked, then their nearest neighbours and some sequences at random.
T1: RBFOX1 RRM RbFoxmut (Fox-RRM*) (Homo sapiens, UniProt Q9NWB1 109-208, R118D;E147R;N151S;E152T)
T1 sequence: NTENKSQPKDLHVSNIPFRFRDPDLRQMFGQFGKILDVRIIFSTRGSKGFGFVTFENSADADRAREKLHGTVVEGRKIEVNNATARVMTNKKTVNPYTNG

B1: GUCCUGC (DNA:RNA)
RNA: GGGAGACCGGAAUUCAGAUUGUCCGUCCUGCUUAAAUCCCGUCGUAGCCACCA
DNA 1: CAATCTGAATTCCGGTCTCCC
DNA 2: TGGTGGCTACGACGGGATT
B2: UGCUGCA (DNA:RNA)
RNA: B1 RNA with G25U, U26G, C28U, U29G, G30C, C31A
DNA 1: CAATCTGAATTCCGGTCTCCC
DNA 2: TGGTGGCTACGACGGGATT
B3: UUCAUGC (DNA:RNA)
RNA: B1 RNA with G25U, C28A
DNA 1: CAATCTGAATTCCGGTCTCCC
DNA 2: TGGTGGCTACGACGGGATT
B4: UGCAUCC (DNA:RNA)
RNA: B1 RNA with G25U, U26G, C28A, G30C
DNA 1: CAATCTGAATTCCGGTCTCCC
DNA 2: TGGTGGCTACGACGGGATT
B5: UGCAUUG (DNA:RNA)
RNA: B1 RNA with G25U, U26G, C28A, G30U, C31G
DNA 1: CAATCTGAATTCCGGTCTCCC
DNA 2: TGGTGGCTACGACGGGATT
B6: AACCCAG (DNA:RNA)
RNA: B1 RNA with G25A, U26A, U29C, G30A, C31G
DNA 1: CAATCTGAATTCCGGTCTCCC
DNA 2: TGGTGGCTACGACGGGATT
B7: CCAAUCA (DNA:RNA)
RNA: B1 RNA with G25C, U26C, C27A, C28A, G30C, C31A
DNA 1: CAATCTGAATTCCGGTCTCCC
DNA 2: TGGTGGCTACGACGGGATT
B8: UCAGUGG (DNA:RNA)
RNA: B1 RNA with G25U, U26C, C27A, C28G, C31G
DNA 1: CAATCTGAATTCCGGTCTCCC
DNA 2: TGGTGGCTACGACGGGATT
B9: AGUUGAG (DNA:RNA)
RNA: GGGAGACCGGAAUUCAGAUUGUCCAGUUGAGUUAAAUCCCGUCGUAGCCACCA
DNA 1: CAATCTGAATTCCGGTCTCCC
DNA 2: TGGTGGCTACGACGGGATT
B10: AUAGCCG (DNA:RNA)
RNA: B9 RNA with G26U, U27A, U28G, G29C, A30C
DNA 1: CAATCTGAATTCCGGTCTCCC
DNA 2: TGGTGGCTACGACGGGATT
B11: AAGUGAG (DNA:RNA)
RNA: B9 RNA with G26A, U27G
DNA 1: CAATCTGAATTCCGGTCTCCC
DNA 2: TGGTGGCTACGACGGGATT
B12: UGCAUUA (DNA:RNA)
RNA: B1 RNA with G25U, U26G, C28A, G30U, C31A
DNA 1: CAATCTGAATTCCGGTCTCCC
DNA 2: TGGTGGCTACGACGGGATT
B13: UGCGUGG (DNA:RNA)
RNA: B1 RNA with G25U, U26G, C28G, C31G
DNA 1: CAATCTGAATTCCGGTCTCCC
DNA 2: TGGTGGCTACGACGGGATT
B14: UGCAUGG (DNA:RNA)
RNA: B1 RNA with G25U, U26G, C28A, C31G
DNA 1: CAATCTGAATTCCGGTCTCCC
DNA 2: TGGTGGCTACGACGGGATT
B15: UGCCUGG (DNA:RNA)
RNA: B1 RNA with G25U, U26G, C31G
DNA 1: CAATCTGAATTCCGGTCTCCC
DNA 2: TGGTGGCTACGACGGGATT
B16: UGCAUAA (DNA:RNA)
RNA: B9 RNA with A25U, U27C, U28A, G29U, G31A
DNA 1: CAATCTGAATTCCGGTCTCCC
DNA 2: TGGTGGCTACGACGGGATT
B17: UGCAUGA (DNA:RNA)
RNA: B1 RNA with G25U, U26G, C28A, C31A
DNA 1: CAATCTGAATTCCGGTCTCCC
DNA 2: TGGTGGCTACGACGGGATT
B18: UGCGUCA (DNA:RNA)
RNA: B1 RNA with G25U, U26G, C28G, G30C, C31A
DNA 1: CAATCTGAATTCCGGTCTCCC
DNA 2: TGGTGGCTACGACGGGATT
B19: UGCAUCA (DNA:RNA)
RNA: B1 RNA with G25U, U26G, C28A, G30C, C31A
DNA 1: CAATCTGAATTCCGGTCTCCC
DNA 2: TGGTGGCTACGACGGGATT
B20: UCCUGCA (DNA:RNA)
RNA: B9 RNA with A25U, G26C, U27C, A30C, G31A
DNA 1: CAATCTGAATTCCGGTCTCCC
DNA 2: TGGTGGCTACGACGGGATT

Target: T1, RBFOX1 RRM RbFoxmut (Fox-RRM*)
Test: EMSA; HiTS-Eq, 1 nM pool, 10 min; buffer printed only for the single-RNA assays: 10 mM Tris pH 7.5, 150 mM NaCl, 3.4 mM EDTA, 0.001% NP-40, 30 C
Details: tags: His6 N-terminal (pET28a); label: 5' 32P
Procedure, shortened: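 These values rest on relative association constants, computed from read-count changes of each RNA species versus the control reaction and normalised to the cognate motif. Reads came from free RNA recovered by 8% native PAGE after purified RbFox RRM (wild type or mutant) at increasing concentrations was equilibrated for 10 min in 50 µL with 1 nM of a 5′-radiolabelled pool with 7 randomized nucleotides and DNA-annealed flanks.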

In order of rising binding signal:
1. B7  0.0737 KA relative to UGCAUGU
2. B6  0.0936 KA relative to UGCAUGU
3. B8  0.101 KA relative to UGCAUGU
4. B1  0.104 KA relative to UGCAUGU
5. B10  0.119 KA relative to UGCAUGU
6. B3  0.13 KA relative to UGCAUGU
7. B9  0.133 KA relative to UGCAUGU
8. B11  0.137 KA relative to UGCAUGU
9. B13  0.138 KA relative to UGCAUGU
10. B16  0.146 KA relative to UGCAUGU
11. B18  0.155 KA relative to UGCAUGU
12. B12  0.163 KA relative to UGCAUGU
13. B15  0.233 KA relative to UGCAUGU
14. B20  0.24 KA relative to UGCAUGU
15. B2  0.251 KA relative to UGCAUGU
16. B4  0.421 KA relative to UGCAUGU
17. B5  0.494 KA relative to UGCAUGU
18. B19  0.565 KA relative to UGCAUGU
19. B17  0.692 KA relative to UGCAUGU
20. B14  0.935 KA relative to UGCAUGU

Source: paper PMC9911399, “Two distinct binding modes provide the RNA-binding protein RbFox with extraordinary sequence specificity”
